Assay results: publication PMC7862700, “An all-to-all approach to the identification of sequence-specific readers for epigenetic DNA modifications on cytosine”

Columns and labels:
Experiment in all cases: DAPPL (digital affinity profiling via proximity ligation, sequencing); 10 mM Tris-HCl pH 7.5, 50 mM NaCl, 1 mM DTT, 4% glycerol, room temperature, 30 min; GST-TFs on glutathione beads, 16-mer random dsDNA library, 0.1% formaldehyde crosslink after washing; high values mean tight binding
Conditions in all cases: protein: recombinant; tags: N-terminal GST; dsDNA, one strand shown
ELK4 = biological target: T1, ELK4 (Homo sapiens, UniProt P28324-2 1-405)
T1 sequence: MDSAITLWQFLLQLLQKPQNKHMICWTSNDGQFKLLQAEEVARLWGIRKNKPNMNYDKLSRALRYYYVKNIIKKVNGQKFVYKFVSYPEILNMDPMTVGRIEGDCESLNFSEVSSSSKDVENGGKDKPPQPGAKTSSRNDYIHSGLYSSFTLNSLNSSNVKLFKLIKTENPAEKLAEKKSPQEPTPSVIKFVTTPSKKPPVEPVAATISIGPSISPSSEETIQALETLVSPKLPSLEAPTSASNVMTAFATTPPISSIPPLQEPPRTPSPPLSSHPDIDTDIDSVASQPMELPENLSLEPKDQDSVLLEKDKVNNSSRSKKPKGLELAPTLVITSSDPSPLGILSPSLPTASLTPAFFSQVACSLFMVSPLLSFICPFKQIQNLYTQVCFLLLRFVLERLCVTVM
Procedure, shortened: (§1)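 GST fusions of human transcription factors were expressed in yeast and captured with glutathione beads. Once given DNA barcodes and pooled alongside a tag-only sample, they were incubated for 30 min at room temperature with 200 nmole of a random double-stranded 16-mer DNA library in Tris/NaCl/DTT/glycerol buffer, then washed, crosslinked (0.1% formaldehyde), proximity-ligated, PCR-amplified and sequenced on an Illumina NextSeq500. The binding signal of each hexamer is its read frequency for a factor divided by its frequency for the tag-only sample.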

ELF3 = biological target: T2, ELF3 (Homo sapiens, UniProt P78545 1-371)
T2 sequence: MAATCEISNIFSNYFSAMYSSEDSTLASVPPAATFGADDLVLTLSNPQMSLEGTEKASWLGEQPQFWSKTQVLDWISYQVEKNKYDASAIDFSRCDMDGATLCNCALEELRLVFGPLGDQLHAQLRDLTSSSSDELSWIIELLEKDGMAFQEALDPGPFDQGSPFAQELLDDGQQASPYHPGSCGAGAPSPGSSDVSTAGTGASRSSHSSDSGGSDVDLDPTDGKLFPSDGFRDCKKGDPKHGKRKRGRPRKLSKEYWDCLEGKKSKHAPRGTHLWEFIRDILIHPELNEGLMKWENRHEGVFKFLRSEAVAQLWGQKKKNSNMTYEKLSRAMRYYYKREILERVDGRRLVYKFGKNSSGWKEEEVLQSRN
Procedure, shortened: as §1

ETV1 = ETV1 (Homo sapiens, UniProt P50549 1-477)
Procedure, shortened: as §1

ERF = biological target: T3, ERF (Homo sapiens, UniProt P50548 1-548)
T3 sequence: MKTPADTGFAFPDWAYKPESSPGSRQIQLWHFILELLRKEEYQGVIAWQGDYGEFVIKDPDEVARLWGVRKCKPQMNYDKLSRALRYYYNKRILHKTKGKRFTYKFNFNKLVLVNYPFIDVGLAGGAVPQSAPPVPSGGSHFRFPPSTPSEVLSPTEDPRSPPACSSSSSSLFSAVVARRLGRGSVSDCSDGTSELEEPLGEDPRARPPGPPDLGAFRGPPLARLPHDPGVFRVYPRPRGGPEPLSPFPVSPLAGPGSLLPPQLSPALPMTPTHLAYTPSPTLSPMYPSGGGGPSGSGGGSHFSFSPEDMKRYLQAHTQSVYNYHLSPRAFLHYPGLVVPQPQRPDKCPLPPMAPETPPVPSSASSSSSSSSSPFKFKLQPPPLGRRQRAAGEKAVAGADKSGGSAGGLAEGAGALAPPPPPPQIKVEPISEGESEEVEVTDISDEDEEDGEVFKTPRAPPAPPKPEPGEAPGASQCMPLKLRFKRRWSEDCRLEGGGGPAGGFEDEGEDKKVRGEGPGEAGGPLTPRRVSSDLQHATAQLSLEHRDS
Procedure, shortened: as §1

ETV3L = biological target: T4, ETV3L (Homo sapiens, UniProt Q6ZN32 1-361)
T4 sequence: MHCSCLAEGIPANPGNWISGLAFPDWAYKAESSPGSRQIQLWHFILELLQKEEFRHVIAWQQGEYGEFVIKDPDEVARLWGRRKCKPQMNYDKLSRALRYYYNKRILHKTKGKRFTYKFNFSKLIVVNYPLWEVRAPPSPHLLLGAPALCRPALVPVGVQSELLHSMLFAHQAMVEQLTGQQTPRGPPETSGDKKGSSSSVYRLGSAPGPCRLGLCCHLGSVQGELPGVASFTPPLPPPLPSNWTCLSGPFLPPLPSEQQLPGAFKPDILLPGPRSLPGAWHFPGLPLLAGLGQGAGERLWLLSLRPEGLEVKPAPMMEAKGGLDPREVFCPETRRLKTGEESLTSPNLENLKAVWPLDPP
Procedure, shortened: as §1

ETS2 = biological target: T5, ETS2 (Homo sapiens, UniProt P15036 1-469)
T5 sequence: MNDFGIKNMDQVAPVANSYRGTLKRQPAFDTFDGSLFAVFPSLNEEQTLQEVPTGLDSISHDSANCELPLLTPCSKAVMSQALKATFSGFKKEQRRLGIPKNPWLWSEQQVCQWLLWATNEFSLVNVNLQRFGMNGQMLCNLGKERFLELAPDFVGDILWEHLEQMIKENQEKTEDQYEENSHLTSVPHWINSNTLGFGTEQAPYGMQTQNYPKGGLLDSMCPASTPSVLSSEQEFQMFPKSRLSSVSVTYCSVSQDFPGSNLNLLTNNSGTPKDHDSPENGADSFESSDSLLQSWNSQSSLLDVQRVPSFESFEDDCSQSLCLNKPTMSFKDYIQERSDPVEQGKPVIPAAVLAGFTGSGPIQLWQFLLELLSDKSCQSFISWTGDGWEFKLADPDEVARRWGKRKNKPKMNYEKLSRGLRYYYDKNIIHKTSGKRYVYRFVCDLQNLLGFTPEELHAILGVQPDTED
Procedure, shortened: as §1

SPDEF = biological target: T6, SPDEF (Homo sapiens, UniProt O95238 1-335)
T6 sequence: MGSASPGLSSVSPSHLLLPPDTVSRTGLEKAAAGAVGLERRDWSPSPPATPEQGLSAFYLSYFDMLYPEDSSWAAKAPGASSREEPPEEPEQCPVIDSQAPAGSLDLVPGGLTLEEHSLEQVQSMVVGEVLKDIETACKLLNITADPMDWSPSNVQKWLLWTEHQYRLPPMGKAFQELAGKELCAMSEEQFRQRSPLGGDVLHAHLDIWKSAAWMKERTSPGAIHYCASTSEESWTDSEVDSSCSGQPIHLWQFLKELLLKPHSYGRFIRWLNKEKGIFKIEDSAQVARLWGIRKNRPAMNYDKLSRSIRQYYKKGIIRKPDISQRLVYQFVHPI
Procedure, shortened: as §1

ETV7 = biological target: T7, ETV7 (Homo sapiens, UniProt Q9Y603 1-341)
T7 sequence: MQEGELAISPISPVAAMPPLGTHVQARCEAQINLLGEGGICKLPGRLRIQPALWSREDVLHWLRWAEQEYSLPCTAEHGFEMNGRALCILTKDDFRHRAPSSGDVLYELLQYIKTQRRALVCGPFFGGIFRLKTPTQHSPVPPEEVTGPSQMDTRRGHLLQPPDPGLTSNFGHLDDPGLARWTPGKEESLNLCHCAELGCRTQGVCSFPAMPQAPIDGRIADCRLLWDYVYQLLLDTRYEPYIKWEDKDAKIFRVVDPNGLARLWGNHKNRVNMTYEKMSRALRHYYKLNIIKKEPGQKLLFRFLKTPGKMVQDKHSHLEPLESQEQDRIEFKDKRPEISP
Procedure, shortened: as §1

ETV3 = biological target: T8, ETV3 (Homo sapiens, UniProt P41162-2 1-143)
T8 sequence: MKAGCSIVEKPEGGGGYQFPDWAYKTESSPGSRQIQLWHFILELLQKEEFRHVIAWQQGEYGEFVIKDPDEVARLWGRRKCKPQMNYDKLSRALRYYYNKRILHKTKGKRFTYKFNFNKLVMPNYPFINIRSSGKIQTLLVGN
Procedure, shortened: as §1

ETV6 = ETV6 (Homo sapiens, UniProt P41212 1-452)
Procedure, shortened: as §1

Chain of ETV1 (P50549 whole entry): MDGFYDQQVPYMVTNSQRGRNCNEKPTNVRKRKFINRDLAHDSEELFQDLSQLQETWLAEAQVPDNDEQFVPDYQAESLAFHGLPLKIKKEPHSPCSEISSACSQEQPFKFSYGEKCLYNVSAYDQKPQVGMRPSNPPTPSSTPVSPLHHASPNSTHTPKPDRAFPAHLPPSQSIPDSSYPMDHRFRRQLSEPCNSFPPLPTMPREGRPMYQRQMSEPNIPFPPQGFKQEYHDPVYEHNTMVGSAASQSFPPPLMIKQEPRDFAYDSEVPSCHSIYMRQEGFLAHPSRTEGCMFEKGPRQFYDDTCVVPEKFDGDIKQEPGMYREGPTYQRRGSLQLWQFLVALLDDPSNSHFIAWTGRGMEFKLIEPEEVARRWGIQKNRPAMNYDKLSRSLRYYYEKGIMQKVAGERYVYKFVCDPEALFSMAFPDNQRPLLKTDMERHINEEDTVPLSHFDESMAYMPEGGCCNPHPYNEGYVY
Chain of ETV6 (P41212 whole entry): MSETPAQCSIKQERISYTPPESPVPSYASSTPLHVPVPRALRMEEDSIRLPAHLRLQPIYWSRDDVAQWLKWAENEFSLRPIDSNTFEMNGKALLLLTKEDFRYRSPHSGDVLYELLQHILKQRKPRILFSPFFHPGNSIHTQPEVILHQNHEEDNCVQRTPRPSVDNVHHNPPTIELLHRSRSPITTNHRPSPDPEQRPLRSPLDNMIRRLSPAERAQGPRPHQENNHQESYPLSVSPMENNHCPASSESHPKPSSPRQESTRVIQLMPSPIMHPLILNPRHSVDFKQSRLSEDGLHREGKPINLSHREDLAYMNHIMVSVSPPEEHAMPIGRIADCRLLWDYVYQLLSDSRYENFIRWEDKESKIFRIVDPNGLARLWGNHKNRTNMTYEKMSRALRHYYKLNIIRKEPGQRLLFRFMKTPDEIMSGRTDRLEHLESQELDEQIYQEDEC

With CGTAAA the binding signal (ELK4) was 1.05 fold enrichment (6-mer frequency, TF over GST control), the binding signal (ELF3) was 1.12 fold enrichment (6-mer frequency, TF over GST control) and the binding signal (ETV1) was 1 fold enrichment (6-mer frequency, TF over GST control). For the same sequence, the binding signal (ERF) was 1.09 fold enrichment (6-mer frequency, TF over GST control), the binding signal (ETV3L) was 1.09 fold enrichment (6-mer frequency, TF over GST control) and the binding signal (ETS2) was 1.14 fold enrichment (6-mer frequency, TF over GST control). The binding signal (SPDEF) was 1.09 fold enrichment (6-mer frequency, TF over GST control), the binding signal (ETV7) was 1.08 fold enrichment (6-mer frequency, TF over GST control) and the binding signal (ETV3) was 1.14 fold enrichment (6-mer frequency, TF over GST control). The binding signal (ETV6) was 1.17 fold enrichment (6-mer frequency, TF over GST control).
